High-throughput results: PubChem, Fisher Drug Discovery Resource Center
Hits are enriched below; roughly 0.28% of the tested compounds scored in any of these assays.
hcGAS inh: blocks human cGAS activity. Q8N884. hit rate 0.081% among 290,000. recombinant h-cGAS, ATP depletion, Kinase-Glo luminescence. inhibition, % at 12.5 µM;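 note: 0% = vehicle reaction and 100% = reaction without DNA for no activity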
NPYLR7 ag: mosquito NPYLR7 agonism | HEK293T NPYLR7/Galpha15, GCaMP6s calcium fluorescence | activation, % at 10 µM | hit rate 0.15% among 270,000 | AID 1259423; in the data active = activation above about 40%;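 note: 0% = vehicle and 100% = reference agonist at the receptor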
mcGAS inh: mouse cGAS inhibition by luminescence | inhibition, % at 12.5 µM | recombinant cGAS, Kinase-Glo ATP depletion luminescence | Q8C6L5 | hit rate 0.15% among 160,000 | AID 1259399;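 note: 0% = negative control wells and 100% = reference inhibitor with no enzyme activity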
Target sequence (Q8C6L5 whole entry, looked up): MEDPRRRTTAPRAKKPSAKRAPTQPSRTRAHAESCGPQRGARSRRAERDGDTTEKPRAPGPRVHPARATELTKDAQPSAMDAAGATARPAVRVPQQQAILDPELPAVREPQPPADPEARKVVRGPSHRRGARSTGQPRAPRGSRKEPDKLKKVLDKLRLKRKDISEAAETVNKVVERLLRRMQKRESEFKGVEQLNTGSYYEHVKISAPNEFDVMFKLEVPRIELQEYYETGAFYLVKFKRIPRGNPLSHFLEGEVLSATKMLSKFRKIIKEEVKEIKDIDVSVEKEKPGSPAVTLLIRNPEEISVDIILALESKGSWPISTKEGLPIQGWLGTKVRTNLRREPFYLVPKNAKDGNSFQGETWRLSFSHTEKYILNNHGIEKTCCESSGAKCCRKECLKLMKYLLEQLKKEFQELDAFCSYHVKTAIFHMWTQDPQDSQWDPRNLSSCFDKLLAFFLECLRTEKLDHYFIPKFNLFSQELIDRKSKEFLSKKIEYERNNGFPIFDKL
Starred values were filed as active, the others as inactive; / = no result given; ! = a repeat was not active. Cut-off read from the data, not from the text of the source, unless noted: active = inhibition above about 40%; inactive = the rest.

SMILES | hcGAS inh | NPYLR7 ag | mcGAS inh
CC(=O)Nc1cc(C(=O)N2CCC(CCN3CC(C)OC(C)C3)CC2)ccc1C (stereo not drawn) | -7 | 5 | /
CCCSc1ncccc1C(=O)Nc1cccc(OC)c1 | -3 | -6 | -4
Cn1nc(C(C)(C)C)cc1NC(=O)C1CCCN(C2=NS(=O)(=O)c3ccccc32)C1 (stereo not drawn) | -6 | 8 | /
O=C(O)c1ccccc1OP(=O)(O)O | 5 | -10 | 61*
CCN(CC)CCCC(C)NC(=O)c1cc(-c2ccc(OC)cc2)nc2cc(-c3ccc(Cl)cc3)nn12 (stereo not drawn) | -3 | 6 | -3
Cc1cc(C)n2c(NC3CCCCC3)c(-c3ccc(F)cc3)nc2c1 | -5 | / | -4
S=c1[nH]nc(-c2cccs2)o1 | 2 | -2 | /
O=C1C(=Cc2cccnc2)Sc2ccccc21 | 0 | 12 | 65*
CCN1CCc2c(sc(NC(=O)c3ccc(C(C)=O)cc3)c2-c2nc3ccccc3s2)C1 | 7 | 20 | 2
Cc1ccc(-c2nc(OCC(C)C)nn2-c2ccc(NC(=O)c3cccc(Br)c3)cc2)cc1 | -5 | 26 | -5
Cc1nc(C(=O)N(C)Cc2snnc2C)cs1 | -3 | / | /
CCc1nc(Cl)c2c3c(sc2n1)CN(CC)CC3 | -3 | 4 | /
NS(=O)(=O)c1ccc2[nH]c(=O)c3n[nH]c(=O)n3c2c1 | 4 | 11 | /
N#CC1C(=N)Oc2n[nH]c(-c3cccc([N+](=O)[O-])c3)c2C1c1ccccc1C(F)(F)F (stereo not drawn) | -3 | -5 | /
CN1CCc2c(sc(NC(=O)Cc3ccccc3)c2-c2nc3ccccc3s2)C1 | 0 | 45* | -4
Cc1[nH]c(/C=C2\C(=O)Nc3ccc(S(=O)(=O)N(C)c4cccc(Cl)c4)cc32)c(C)c1C(=O)N1CCN(C)CC1 | -1 | 41 | -1
COc1cc(C=CC(=O)c2cccnc2)cc(OC)c1 | -18 | 21 | 15
Cc1cc(O)c(CN2CCN(CCO)CC2)c2c1C(=O)/C(=C/c1ccco1)O2 | -2 | 28 | -10
COc1ccccc1-c1cc(C(=O)N2CCc3ccccc3C2)nc2cc(C(C)(C)C)nn12 | 6 | -2 | 84*
COc1cc(C=CC(=O)c2ccc(C#N)cc2)ccc1O | 2 | 3 | 3
COc1ccc(C(=O)C=Cc2cc(OC)c(O)c(OC)c2)cc1F | -4 | 64* | 5
CCN1CCc2c(sc(NC(=O)c3ccccc3)c2-c2nc3ccccc3s2)C1 | 17 | 91* | 6
CCN(CC)CC(=O)N1N=C(c2ccc(Cl)cc2)CC1c1ccco1 (stereo not drawn) | 5 | -2 | -3
Cc1c2c(nc3cc4c(cc13)OCO4)CCc1ccccc1-2 | 47* | 2 | /
O=C(CCC1CCCC1)Nc1nc(-c2ccccc2Cl)cs1 | 3 | -3 | /
SMILES | hcGAS inh | NPYLR7 ag | mcGAS inh
O=C(Nc1ccc(N2CCc3ccccc3C2)c(C(=O)NCC2CCCO2)c1)c1cc(C(F)(F)F)cc(C(F)(F)F)c1 (stereo not drawn) | -2 | 0 | -6
COCCNC(=O)N1CCc2nc(N3CCN(C)CC3)sc2C1 | 58* | / | -2
OCCN(CCO)c1nc(N2CCCCC2)c2nc(N(CCO)CCO)nc(N3CCCCC3)c2n1 | 1 | 75*! | -3
COCc1c(Br)c(C)nc(OCC(=O)N/N=C\c2cc(I)c(O)c([N+](=O)[O-])c2)c1C#N | 33 | 7 | 83*
COc1ccc(CC(=O)NCCc2cc3ccc(C)cc3[nH]c2=O)cc1OC | -5 | 1 | -7
Clc1ccc(/C=C/C2SCCCS2)c(Cl)c1 | -7 | -8 | /
CC[n+]1c2ccccc2cc2ccccc21 | -3 | 10 | /
CCOC(=O)c1c(-c2ccc(C)cc2)csc1N=Cc1nc(-c2ccccc2)oc1O | -7 | 3 | -7
COc1ccc(S(=O)(=O)NCCCN2CCOCC2)cc1 | -7 | 5 | /
CCN1CCc2c(sc(NC(=O)CN3C(=O)CCC3=O)c2-c2nc3ccccc3s2)C1 | 45* | 24 | 44*
CCCCN(C(=O)Nc1cccc(C(F)(F)F)c1)C(C)c1nc2ccccc2c(=O)n1-c1cc(C)ccc1OC (stereo not drawn) | -13 | / | -6
CN(C)c1ccc(/C=C2/SC(=S)N(CC(=O)O)C2=O)cc1 | 3 | 71* | -8
Nc1ccc(-c2nc3cc(N)cc(Cl)c3o2)cc1 | -3 | 118* | -3
O=C1CSC(=S)N1N=Cc1ccc(-c2nc3ccccc3s2)o1 | -1 | 25 | /
O=C(CCl)N1N=C(c2ccc(Cl)cc2)CC1c1ccco1 (stereo not drawn) | -7 | -5 | 52*
Cc1cccc(NC(=O)C2CC(=O)N(CCc3ccccc3)C(=Nc3ccc(F)cc3)S2)c1 (stereo not drawn) | -3 | -16 | -6
CN1CCC(N2CCCC(NC(=O)c3ccccc3N3CCCC3)C2)CC1 (stereo not drawn) | -7 | 13 | -10
CCOC(=O)c1ccc2c(c1)nc(SCc1c(F)c(F)c(C(F)(F)F)c(F)c1F)n2CCc1ccc(OC)cc1 | -6 | 1 | -7
Cc1ccnc(SCc2cc(=O)c(OC(=O)Cc3ccc(F)cc3)co2)n1 | 5 | -16 | 40*
